Assay results reported in paper PMC4552634, “A New Set of Chemical Starting Points with Plasmodium falciparum Transmission-Blocking Potential for Antimalarial Drug Discovery” (PLoS ONE, 2015).
Where two headings read alike, the source gives them in different places. The campaign covered roughly 13,000 compounds. About 3,200 (25%) showed an effect of 50% or more. The list shows a part of the results.

Test system: P. falciparum stage V gametocytes
Design: BacTiter-Glo ATP luminescence viability of purified stage V gametocytes in 384-well plates, per cent inhibition versus DMSO
Conditions: 48 h, 5 µM, inhibitor

CCOc1ccc(-c2noc(-c3c[nH]c4ccccc4c3=O)n2)cc1 [TCMDC-125156]
% Inhibition: 27.36%

COc1ccc(CN2CCCN(Cc3cccc(NC(=O)c4ccc(-c5ccccc5)cc4)c3)CC2)cc1 [TCMDC-141839]
% Inhibition: 80.31%

CCCCCC(=O)N1CCOC(CCN2CCc3c(c4ccccc4n3C)C2)(c2ccc(Cl)c(Cl)c2)C1 (centres unmarked) [TCMDC-135564]
% Inhibition: -20.19%

Cc1[nH]c2c(C)cc(NS(C)(=O)=O)cc2c1C1CCN(CC2CCN(C(=O)/C=C/c3ccc(Cl)c(Cl)c3)CC2)CC1 [TCMDC-140173]
% Inhibition: -57.53%

COc1ccc2nccc(N3CCC(NCCNCc4ccc5c(n4)NC(=O)CO5)C3)c2n1 (centres unmarked) [TCMDC-134548]
% Inhibition: 51.99%

Cc1ccc(F)c(OCC2CCCN(c3ccc(C(=O)NC4CC4)cn3)C2)c1 (centres unmarked) [TCMDC-134035]
% Inhibition: 18.85%

CCCCc1cc(=O)oc2cc(C)cc(OCc3ccccc3F)c12 [TCMDC-125642]
% Inhibition: 42.72%

CCCCCCNC[C@@H](O)[C@H](Cc1ccccc1)NC(=O)c1cc(NCC)cc(N2CCCCS2(=O)=O)c1 [TCMDC-135218]
% Inhibition: 27.85%

CC(C)Cn1cc(C2CCN(CCN3CCC(CNC(=O)c4ccc(-c5ccc(C#N)cc5)cc4)CC3)CC2)c2ccccc21 [TCMDC-138849]
% Inhibition: 100.8%

CCC(C)(C)NC(C)C(O)c1ccc(C(F)(F)F)cc1 (centres unmarked) [TCMDC-138152]
% Inhibition: -4.943%

COc1ccc(NC(=O)NC2CCN(CCCOc3cc(C)nc4ccccc34)CC2)cc1OC [TCMDC-136281]
% Inhibition: 77.42%

CCCCN(CCCC)CCOc1cc2c(cc1OC)CCN2C(=O)/C=C/c1ccccc1Cl [TCMDC-141328]
% Inhibition: 30.32%

Cc1[nH]nc2cc(Nc3ccnc(Nc4ccc(CN5CCOCC5)cc4)n3)ccc12 [TCMDC-138633]
% Inhibition: 14.24%

O=C(NCc1cccc2ccccc12)C1CCCN(C(=O)c2ccc(O)c(-c3ccc(Cl)c(Cl)c3)c2)C1 (centres unmarked) [TCMDC-140894]
% Inhibition: 15.24%

Cc1c(C)c2c(c(C)c1O)CC[C@](C)(C(=O)NC1CCC(CN3CCC(c4c[nH]c5ccccc45)CC3)CC1)O2 (some centres unmarked) [TCMDC-139890]
% Inhibition (% Inhibition): -54.12%

COc1cc(CNC2Cc3ccccc3C2)ccc1Oc1ccc2nc[nH]c2c1 [TCMDC-133481]
% Inhibition: -19.03%

CCNc1cc(C(=O)N[C@@H](Cc2ccccc2)[C@H](O)CNCc2cc(OC)cc(OC)c2)cc(N2CCCS2(=O)=O)c1 [TCMDC-134557]
% Inhibition: -5.029%

O=C(Cn1c(CCc2cccc(F)c2F)nc(=O)c2ccccc21)N(CCCN1CCCCC1)Cc1ccc(-c2ccc(C(F)(F)F)cc2)cc1 [TCMDC-141053]
% Inhibition: 101.4%

O=C(Cc1ccc(NC(=O)c2ccc(O)c(-c3ccc(Cl)c(Cl)c3)c2)cc1)NCc1cccc(C(F)(F)F)c1 [TCMDC-140835]
% Inhibition: -7.918%

CCN1CCN(c2cc(C)c3cc(NC(=O)c4ccc(Br)o4)ccc3n2)CC1 [TCMDC-123600]
% Inhibition: 1.193%

CC(CCc1ccccc1)NCC(O)c1ccc2c(c1)S(=O)(=O)c1ccccc1N2 (centres unmarked) [TCMDC-131254]
% Inhibition: -29.84%

CS(=O)(=O)c1ccc2nc(NC(=O)c3csnn3)sc2c1 [TCMDC-125074]
% Inhibition: 49.99%

C[C@H](Cc1ccc(OCCCCCOc2ccc(C[C@@H](C)NC[C@H](O)c3cccc(Cl)c3)cc2)cc1)NC[C@H](O)c1cccc(Cl)c1 [TCMDC-131563]
% Inhibition: 110.4%

COC(=O)c1ccc(NC(=O)c2ccc(CCN3CCC(c4nc(COCC(F)(F)F)c(-c5ccc(F)cc5)o4)CC3)cc2)cc1 [TCMDC-138133]
% Inhibition: -17.07%

O=C(NC1CCCC1)c1ccc(N2CCC(NCc3cccc(C(F)(F)F)c3)CC2)cc1 [TCMDC-124644]
% Inhibition: -9.577%

c1ccc2c3c([nH]c2c1)C(c1ccc2c(c1)CCO2)N(c1ncnc(N2CCN(CCCN4CCOCC4)CC2)n1)CC3 (centres unmarked) [TCMDC-138517]
% Inhibition: 42.57%

O=C(Nc1ccc2c(c1)CCCN2S(=O)(=O)c1cccs1)c1cc([N+](=O)[O-])ccc1Cl [TCMDC-125153]
% Inhibition: 96.55%

O=C(/C=C/c1ccc(Cl)c(Cl)c1)Nc1cccc(CN2CCC(c3c[nH]c4ccccc34)CC2)c1 [TCMDC-139600]
% Inhibition: 0.6115%

CC(C)[C@H](NC(=O)c1ccc(O)c(-c2ccc(Cl)c(Cl)c2)c1)C(=O)NC1CCCCCC1 [TCMDC-140844]
% Inhibition: 10.04%

CN1CCN(c2ccnc3ccc(NC(=O)Nc4cccc5c(Br)cccc45)cc23)CC1 [TCMDC-139347]
% Inhibition: 3.223%

COc1cc(NC(=O)N2CCc3ccc(OCCN(C(C)C)C(C)C)cc32)cc(C(F)(F)F)c1 [TCMDC-140251]
% Inhibition: 48.14%

O=C(NCCN1CCCCC1)c1ccc(CNC(=O)c2ccc(O)c(-c3cccc(C(F)(F)F)c3)c2)cc1 [TCMDC-140817]
% Inhibition: 7.187%

COc1cccc(CN2Cc3ccccc3OC3(CCN(Cc4c[nH]c5cnccc45)CC3)C2)c1 [TCMDC-133378]
% Inhibition: 19.44%

NC(=O)c1cc2nc(Nc3ccc(F)cc3)nc(NC3CCC3)c2[nH]1 [TCMDC-137003]
% Inhibition: -67.45%

CCn1c(-c2nc(-c3ccnc(N4CCN(C)CC4)c3)cnc2N)nc2cc(S(C)(=O)=O)ccc21 [TCMDC-134155]
% Inhibition: 31.49%

COCc1cccc(-c2cc(-c3ccc(S(C)(=O)=O)cc3)cnc2N)c1 [TCMDC-133342]
% Inhibition: 35.59%

CN(C)CCNCc1ccc(-c2cccc(-c3nc4ccccc4[nH]3)c2)cc1 [TCMDC-132539]
% Inhibition: 20.35%

O=[N+]([O-])c1cccc(CNC2CCN(Cc3ccc4ccccc4c3)CC2)c1 [TCMDC-141202]
% Inhibition: 96.08%

Cc1cc(NC(=O)c2sc3ccccc3c2O)no1 [TCMDC-124522]
% Inhibition: -1.25%

CC[C@H]1CN2CC[C@@H]1C[C@H]2[C@H](O)c1cc(N2CCSCC2)nc2ccc(OC)cc12 [TCMDC-141424]
% Inhibition: 79.98%

Cc1cc(N(C)C2CCN(CC3CCCCC3)C2)nc(Nc2ccc(Br)cc2)n1 (centres unmarked) [TCMDC-137023]
% Inhibition: -48.72%

O=c1cc(NCCCNC2CCOc3c(I)cc(Cl)cc32)[nH]c2ccccc12 (stereo not drawn) [TCMDC-139489]
% Inhibition: -10.52%

Oc1ccc(-c2ccccc2)cc1CNC1CCCCC1 [TCMDC-137603]
% Inhibition: -11.44%

O=C(O)C(F)(F)F.c1ccc2[nH]c(-c3ccc(-c4ccc(CNCC5CCCO5)cc4)s3)nc2c1 (centres unmarked) [TCMDC-133106]
% Inhibition: -3.113%

CCn1c(-c2nonc2N)nc2c(-c3cccc(NC(=O)Nc4ccc(C#N)cc4)c3)ncc(OCCCN)c21 [TCMDC-136194]
% Inhibition: 88.46%

c1cc(C2=NC3CCCCC3N2)ccc1OCCCCCOc1ccc(C2=NC3CCCCC3N2)cc1 (stereo not drawn) [TCMDC-137802]
% Inhibition: 132.6%

Oc1cccc(-c2nc(-c3ccccc3)c(-c3ccc4oc5ccc(-c6[nH]c(-c7cccc(O)c7)nc6-c6ccccc6)cc5c4c3)[nH]2)c1 [TCMDC-124223]
% Inhibition: 14.59%

CCOc1cc(C(=O)Nc2ccc3nc(N(CC)CC)cc(C)c3c2)cc(OCC)c1OCC [TCMDC-124008]
% Inhibition: -7.565%

Cc1nc2c(=O)sc3ccccc3c2n1Cc1ccccc1 [TCMDC-125754]
% Inhibition: -11.8%

CC(C)(C)c1ccc2nc(-c3ccc(C(=O)NCCCc4ccccc4)cc3)[nH]c2c1 [TCMDC-140453]
% Inhibition: 68.75%

COc1ccc(N2CCN(CCCCNC(=O)c3ccc(/C=C/c4ccc(Cl)c(Cl)c4)cc3)CC2)c(OC)c1 [TCMDC-138175]
% Inhibition: -78.16%

COc1ccc(C2CCN(CCCNC(=O)c3ccc(NC(=O)c4ccc(Cl)cc4)cc3)CC2)c(OC)c1 [TCMDC-138288]
% Inhibition: 4.031%

CCC1CN(CCCn2c3ccccc3c3ccccc32)C(CC)CN1 (centres unmarked) [TCMDC-138116]
% Inhibition: 25.71%

COc1ccc(-c2cnc3ccc(NCCCO)nn23)cc1OC [TCMDC-136683]
% Inhibition: 53.42%

Cn1ccnc1S(=O)(=O)CCNCc1ccc(-c2ccc3ncnc(Nc4ccc(OCc5cccc(F)c5)c(Cl)c4)c3c2)o1 [TCMDC-138564]
% Inhibition: 21.76%

Cn1ccc2c3c(N)nc(N)nc3ccc21 [TCMDC-139863]
% Inhibition: 5.526%

O=C1OC2(CCN(C(=O)c3ccc(-n4cnnn4)cc3)CC2)CN1Cc1ccc(Cl)c(Cl)c1 [TCMDC-136544]
% Inhibition: 34.85%

Fc1ccc2nc(-c3ccc(-c4cccc(CN5CCC(CCN6CCCCC6)CC5)c4)cc3)[nH]c2c1 [TCMDC-133933]
% Inhibition: 114%

CN1CC[C@@H](Oc2cc(NC(=O)Nc3ccc(Cl)c(C(F)(F)F)c3)ccc2Cl)C1 [TCMDC-136149]
% Inhibition: 23.18%

O=C(/C=C/c1ccc(Cl)c(Cl)c1)N1CCC(CN2CCC(c3nc4ccccc4n3CCCO)CC2)CC1 [TCMDC-140312]
% Inhibition: -4.21%

CC(C)c1ccc(NC(=O)c2ccc(C(=O)NCC3CCN(CC4CCCCC4)CC3)cc2)cc1 [TCMDC-136753]
% Inhibition: 4%

CC(Cc1ccc(OCc2ccccc2)cc1)NCC(O)c1cccc(Cl)c1 (centres unmarked) [TCMDC-131473]
% Inhibition: 11.58%

Cc1c(Cl)cccc1NC(=S)NN=Cc1ccccn1 [TCMDC-125487]
% Inhibition: 106.6%

Cc1cc(NCCC(=O)NCCOc2ccccc2)nc(NCCc2ccccc2)n1 [TCMDC-134771]
% Inhibition: 71.03%

Oc1ccc(CCNCCCCCCNCCc2ccc(-c3ccccc3)cc2)cc1O [TCMDC-131268]
% Inhibition: 113.1%

Cc1c(C)c2c(c(C)c1O)CC[C@](C)(C(=O)NC1CCC(CN3CCC(c4c[nH]c5ccccc45)CC3)CC1)O2 (some centres unmarked) [TCMDC-139895]
% Inhibition (% Inhibition): -20.01%

Cc1ccc(C2CCN(CCCCNC(=O)c3ccc(NC(=O)c4ccc(Cl)cc4)cc3)CC2)c(C)c1 [TCMDC-138354]
% Inhibition: 9.967%

Cc1nc2sccn2c1C(=O)NCCc1ccccc1Cl [TCMDC-136538]
% Inhibition: 1.524%
